Publication PMC7862700, “An all-to-all approach to the identification of sequence-specific readers for epigenetic DNA modifications on cytosine”

Key:
Test in all cases: DAPPL (digital affinity profiling via proximity ligation, sequencing); 10 mM Tris-HCl pH 7.5, 50 mM NaCl, 1 mM DTT, 4% glycerol, room temperature, 30 min; GST-TFs on glutathione beads, 16-mer random dsDNA library, 0.1% formaldehyde crosslink after washing; high values mean tight binding
[1] = molecular target: T1, FLI1 (Homo sapiens, UniProt Q01543 1-452); conditions: protein: recombinant; tags: N-terminal GST; dsDNA, one strand shown
T1 sequence: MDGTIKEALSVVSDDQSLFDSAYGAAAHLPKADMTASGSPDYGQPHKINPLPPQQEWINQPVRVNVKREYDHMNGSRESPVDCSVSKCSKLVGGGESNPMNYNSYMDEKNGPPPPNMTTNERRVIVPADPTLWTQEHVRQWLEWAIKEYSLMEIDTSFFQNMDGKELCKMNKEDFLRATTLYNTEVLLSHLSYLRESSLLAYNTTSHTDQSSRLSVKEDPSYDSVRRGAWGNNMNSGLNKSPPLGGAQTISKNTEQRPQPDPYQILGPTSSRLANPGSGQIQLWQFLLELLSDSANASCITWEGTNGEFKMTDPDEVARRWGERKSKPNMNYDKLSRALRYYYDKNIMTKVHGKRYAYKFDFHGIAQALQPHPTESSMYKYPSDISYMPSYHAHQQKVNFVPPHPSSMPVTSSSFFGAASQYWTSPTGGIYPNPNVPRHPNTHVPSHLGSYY
In short: (§1)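 A tag-only sample was pooled with DNA-barcoded human transcription factors that had been expressed in yeast as GST fusions and captured on glutathione beads. The pools were incubated for 30 min at room temperature with 200 nmole of a random double-stranded 16-mer DNA library in Tris/NaCl/DTT/glycerol buffer, then washed, crosslinked with 0.1% formaldehyde, proximity-ligated (BsaI/T4 ligase, 1 h, 37 °C), PCR-amplified and sequenced on an Illumina NextSeq500. Binding signal is each hexamer's read frequency for a factor divided by its frequency for the tag-only sample.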

[2] = molecular target: T2, ELK1 (Homo sapiens, UniProt P19419 1-428); conditions: protein: recombinant; tags: N-terminal GST; dsDNA, one strand shown
T2 sequence: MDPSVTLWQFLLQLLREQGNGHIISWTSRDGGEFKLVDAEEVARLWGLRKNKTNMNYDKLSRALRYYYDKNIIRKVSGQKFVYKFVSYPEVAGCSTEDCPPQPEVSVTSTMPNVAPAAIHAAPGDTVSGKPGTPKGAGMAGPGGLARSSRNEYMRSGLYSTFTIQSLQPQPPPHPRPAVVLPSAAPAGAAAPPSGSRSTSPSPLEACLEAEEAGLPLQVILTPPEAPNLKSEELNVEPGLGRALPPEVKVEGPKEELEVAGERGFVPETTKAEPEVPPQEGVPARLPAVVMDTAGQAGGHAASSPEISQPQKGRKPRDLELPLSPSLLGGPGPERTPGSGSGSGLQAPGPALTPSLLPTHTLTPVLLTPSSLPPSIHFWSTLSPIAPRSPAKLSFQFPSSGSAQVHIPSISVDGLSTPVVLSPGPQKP
In short: as §1

[3] = molecular target: T3, GABPA (Homo sapiens, UniProt Q06546 1-454); conditions: protein: recombinant; tags: N-terminal GST; dsDNA, one strand shown
T3 sequence: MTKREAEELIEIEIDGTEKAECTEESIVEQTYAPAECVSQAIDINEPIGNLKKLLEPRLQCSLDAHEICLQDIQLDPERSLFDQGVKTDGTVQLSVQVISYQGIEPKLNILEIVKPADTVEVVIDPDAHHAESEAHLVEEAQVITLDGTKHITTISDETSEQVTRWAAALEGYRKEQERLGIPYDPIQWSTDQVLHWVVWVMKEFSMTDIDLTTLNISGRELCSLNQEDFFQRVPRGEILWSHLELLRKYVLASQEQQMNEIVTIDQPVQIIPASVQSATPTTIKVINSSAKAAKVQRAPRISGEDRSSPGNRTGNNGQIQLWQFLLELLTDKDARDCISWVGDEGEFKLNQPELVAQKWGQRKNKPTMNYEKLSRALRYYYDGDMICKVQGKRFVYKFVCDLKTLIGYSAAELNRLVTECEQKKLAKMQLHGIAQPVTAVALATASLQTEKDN
In short: as §1

[4] = molecular target: T4, ERG (Homo sapiens, UniProt P11308 1-479); conditions: protein: recombinant; tags: N-terminal GST; dsDNA, one strand shown
T4 sequence: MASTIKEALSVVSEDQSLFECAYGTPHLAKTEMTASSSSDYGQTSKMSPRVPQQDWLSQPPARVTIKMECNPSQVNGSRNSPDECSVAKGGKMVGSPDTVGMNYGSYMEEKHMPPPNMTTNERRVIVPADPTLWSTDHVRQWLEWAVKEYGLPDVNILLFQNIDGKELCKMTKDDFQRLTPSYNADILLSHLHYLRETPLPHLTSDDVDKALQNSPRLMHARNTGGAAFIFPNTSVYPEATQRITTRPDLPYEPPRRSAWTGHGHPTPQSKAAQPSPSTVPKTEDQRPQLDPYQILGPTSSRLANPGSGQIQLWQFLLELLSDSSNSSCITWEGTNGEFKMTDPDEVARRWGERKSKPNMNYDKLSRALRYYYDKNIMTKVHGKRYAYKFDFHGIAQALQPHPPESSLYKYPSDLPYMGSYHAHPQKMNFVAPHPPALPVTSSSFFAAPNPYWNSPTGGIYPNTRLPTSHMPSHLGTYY
In short: as §1

[5] = molecular target: ELF1 (Homo sapiens, UniProt P32519 1-619); conditions: protein: recombinant; tags: N-terminal GST; dsDNA, one strand shown
Sequence of ELF1 (P32519 whole entry): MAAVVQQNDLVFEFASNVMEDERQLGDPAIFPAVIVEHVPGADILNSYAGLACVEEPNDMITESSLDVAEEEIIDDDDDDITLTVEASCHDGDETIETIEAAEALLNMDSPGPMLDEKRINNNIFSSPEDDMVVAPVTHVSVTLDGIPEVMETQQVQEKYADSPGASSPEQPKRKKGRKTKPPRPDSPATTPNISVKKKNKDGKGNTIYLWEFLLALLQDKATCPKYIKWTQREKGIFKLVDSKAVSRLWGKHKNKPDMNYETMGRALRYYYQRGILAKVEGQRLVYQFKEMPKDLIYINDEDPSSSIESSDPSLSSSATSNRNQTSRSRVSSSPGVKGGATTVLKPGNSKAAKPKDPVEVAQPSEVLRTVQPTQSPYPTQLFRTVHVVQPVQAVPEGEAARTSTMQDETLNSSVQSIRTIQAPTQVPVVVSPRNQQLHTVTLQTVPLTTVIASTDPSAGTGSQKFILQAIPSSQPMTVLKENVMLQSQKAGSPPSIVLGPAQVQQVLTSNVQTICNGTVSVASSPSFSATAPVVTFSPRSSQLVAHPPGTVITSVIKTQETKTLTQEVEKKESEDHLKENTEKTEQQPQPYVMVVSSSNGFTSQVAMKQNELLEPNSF
In short: as §1

[6] = molecular target: T5, EHF (Homo sapiens, UniProt Q9NZC4 1-300); conditions: protein: recombinant; tags: N-terminal GST; dsDNA, one strand shown
T5 sequence: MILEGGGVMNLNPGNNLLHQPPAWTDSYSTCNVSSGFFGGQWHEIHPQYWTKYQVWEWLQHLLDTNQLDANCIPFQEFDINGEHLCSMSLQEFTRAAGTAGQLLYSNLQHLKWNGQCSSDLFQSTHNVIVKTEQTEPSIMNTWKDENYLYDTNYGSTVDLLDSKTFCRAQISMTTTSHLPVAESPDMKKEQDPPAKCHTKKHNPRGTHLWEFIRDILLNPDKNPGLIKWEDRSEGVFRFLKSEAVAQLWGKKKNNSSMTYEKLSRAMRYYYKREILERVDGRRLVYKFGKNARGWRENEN
In short: as §1

[7] = molecular target: SPI1 (Homo sapiens, UniProt P17947 1-270); conditions: protein: recombinant; tags: N-terminal GST; dsDNA, one strand shown
In short: as §1

[8] = molecular target: SPIB (Homo sapiens, UniProt Q01892 1-262); conditions: protein: recombinant; tags: N-terminal GST; dsDNA, one strand shown
Sequence of SPIB (Q01892 whole entry): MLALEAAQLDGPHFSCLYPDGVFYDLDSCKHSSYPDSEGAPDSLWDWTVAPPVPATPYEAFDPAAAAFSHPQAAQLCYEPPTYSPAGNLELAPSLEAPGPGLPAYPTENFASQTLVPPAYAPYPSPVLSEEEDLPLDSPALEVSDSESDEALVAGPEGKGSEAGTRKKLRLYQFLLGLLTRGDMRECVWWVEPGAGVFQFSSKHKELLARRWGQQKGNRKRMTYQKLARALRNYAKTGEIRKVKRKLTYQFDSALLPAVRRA
In short: as §1

[9] = molecular target: T6, ELK3 (Homo sapiens, UniProt P41970 1-407); conditions: protein: recombinant; tags: N-terminal GST; dsDNA, one strand shown
T6 sequence: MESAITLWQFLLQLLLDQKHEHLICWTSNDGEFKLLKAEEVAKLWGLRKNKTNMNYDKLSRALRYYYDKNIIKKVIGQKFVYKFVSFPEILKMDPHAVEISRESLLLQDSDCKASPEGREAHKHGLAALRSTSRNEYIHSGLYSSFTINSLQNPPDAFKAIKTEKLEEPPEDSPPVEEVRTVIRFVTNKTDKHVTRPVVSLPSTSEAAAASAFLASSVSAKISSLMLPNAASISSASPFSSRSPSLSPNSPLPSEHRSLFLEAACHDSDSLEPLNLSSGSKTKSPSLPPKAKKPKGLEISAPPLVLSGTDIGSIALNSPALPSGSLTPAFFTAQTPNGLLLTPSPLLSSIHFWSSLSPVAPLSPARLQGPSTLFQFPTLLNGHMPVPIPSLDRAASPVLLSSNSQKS
In short: as §1

[10] = molecular target: T7, FEV (Homo sapiens, UniProt Q99581 1-238); conditions: protein: recombinant; tags: N-terminal GST; dsDNA, one strand shown
T7 sequence: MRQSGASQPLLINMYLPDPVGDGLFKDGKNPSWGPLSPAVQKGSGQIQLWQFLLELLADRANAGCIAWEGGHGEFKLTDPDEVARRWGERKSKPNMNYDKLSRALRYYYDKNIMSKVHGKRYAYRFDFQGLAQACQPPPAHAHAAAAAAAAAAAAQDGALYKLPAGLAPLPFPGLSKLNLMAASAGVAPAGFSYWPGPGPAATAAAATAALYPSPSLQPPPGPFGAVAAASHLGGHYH
In short: as §1

[11] = molecular target: ETV5 (Homo sapiens, UniProt P41161 1-510); conditions: protein: recombinant; tags: N-terminal GST; dsDNA, one strand shown
Sequence of ETV5 (P41161 whole entry): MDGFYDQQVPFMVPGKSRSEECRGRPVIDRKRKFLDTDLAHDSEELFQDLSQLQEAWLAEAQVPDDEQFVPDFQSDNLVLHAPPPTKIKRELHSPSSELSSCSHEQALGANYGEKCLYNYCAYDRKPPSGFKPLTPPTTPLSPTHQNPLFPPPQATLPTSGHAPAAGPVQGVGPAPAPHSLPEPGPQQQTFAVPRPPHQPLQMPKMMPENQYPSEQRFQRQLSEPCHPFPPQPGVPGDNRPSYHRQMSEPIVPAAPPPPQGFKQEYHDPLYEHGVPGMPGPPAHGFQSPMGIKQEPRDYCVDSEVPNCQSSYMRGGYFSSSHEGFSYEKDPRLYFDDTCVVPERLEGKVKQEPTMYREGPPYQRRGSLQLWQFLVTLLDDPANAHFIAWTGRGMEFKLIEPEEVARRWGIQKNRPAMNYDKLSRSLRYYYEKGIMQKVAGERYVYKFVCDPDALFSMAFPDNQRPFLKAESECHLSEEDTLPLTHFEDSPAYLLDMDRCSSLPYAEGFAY
In short: as §1

[12] = molecular target: HSF1 (Homo sapiens, UniProt Q00613 1-529); conditions: protein: recombinant; tags: N-terminal GST; chain copies: 3; dsDNA, one strand shown
Sequence of HSF1 (Q00613 whole entry): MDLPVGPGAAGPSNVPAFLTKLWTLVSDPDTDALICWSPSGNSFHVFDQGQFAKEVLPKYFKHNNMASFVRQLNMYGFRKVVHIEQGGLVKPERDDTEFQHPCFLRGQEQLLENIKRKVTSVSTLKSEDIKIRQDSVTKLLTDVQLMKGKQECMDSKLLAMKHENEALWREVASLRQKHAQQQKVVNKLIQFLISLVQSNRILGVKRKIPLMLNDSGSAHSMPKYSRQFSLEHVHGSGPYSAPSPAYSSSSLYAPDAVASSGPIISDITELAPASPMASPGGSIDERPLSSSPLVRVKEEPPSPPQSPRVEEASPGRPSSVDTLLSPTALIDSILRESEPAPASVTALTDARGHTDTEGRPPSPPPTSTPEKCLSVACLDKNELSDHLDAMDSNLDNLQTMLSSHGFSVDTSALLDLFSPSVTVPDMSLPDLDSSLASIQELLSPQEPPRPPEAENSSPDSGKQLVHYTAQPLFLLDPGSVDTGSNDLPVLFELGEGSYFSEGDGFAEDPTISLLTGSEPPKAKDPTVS
In short: as §1

[13] = molecular target: T8, SPIC (Homo sapiens, UniProt Q8N5J4 1-248); conditions: protein: recombinant; tags: N-terminal GST; dsDNA, one strand shown
T8 sequence: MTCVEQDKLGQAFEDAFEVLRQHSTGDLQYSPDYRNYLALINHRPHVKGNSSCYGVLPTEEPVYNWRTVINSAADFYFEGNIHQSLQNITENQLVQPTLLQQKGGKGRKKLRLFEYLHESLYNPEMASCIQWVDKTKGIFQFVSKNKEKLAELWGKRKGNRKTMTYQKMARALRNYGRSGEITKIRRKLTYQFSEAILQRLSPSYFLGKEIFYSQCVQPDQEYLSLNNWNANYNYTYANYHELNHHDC
In short: as §1

[14] = molecular target: ELF4 (Homo sapiens, UniProt Q99607 1-663); conditions: protein: recombinant; tags: N-terminal GST; dsDNA, one strand shown
Sequence of ELF4 (Q99607 whole entry): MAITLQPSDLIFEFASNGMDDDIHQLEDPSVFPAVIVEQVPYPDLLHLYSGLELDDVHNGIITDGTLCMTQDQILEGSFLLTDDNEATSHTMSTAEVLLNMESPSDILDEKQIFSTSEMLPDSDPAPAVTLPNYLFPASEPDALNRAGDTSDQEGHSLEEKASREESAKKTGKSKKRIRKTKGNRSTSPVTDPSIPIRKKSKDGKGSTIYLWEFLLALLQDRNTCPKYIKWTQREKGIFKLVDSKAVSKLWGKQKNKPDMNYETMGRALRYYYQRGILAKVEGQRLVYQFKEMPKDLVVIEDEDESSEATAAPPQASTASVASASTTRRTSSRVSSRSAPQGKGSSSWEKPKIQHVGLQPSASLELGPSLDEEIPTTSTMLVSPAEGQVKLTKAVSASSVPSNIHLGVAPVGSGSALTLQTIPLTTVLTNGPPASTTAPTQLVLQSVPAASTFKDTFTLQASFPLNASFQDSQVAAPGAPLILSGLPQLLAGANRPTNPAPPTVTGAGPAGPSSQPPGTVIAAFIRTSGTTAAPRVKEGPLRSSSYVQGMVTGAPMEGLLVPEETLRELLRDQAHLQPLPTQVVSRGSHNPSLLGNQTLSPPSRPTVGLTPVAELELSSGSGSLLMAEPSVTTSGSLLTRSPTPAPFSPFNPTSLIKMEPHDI
In short: as §1

[15] = molecular target: T9, ELK4 (Homo sapiens, UniProt P28324-2 1-405); conditions: protein: recombinant; tags: N-terminal GST; dsDNA, one strand shown
T9 sequence: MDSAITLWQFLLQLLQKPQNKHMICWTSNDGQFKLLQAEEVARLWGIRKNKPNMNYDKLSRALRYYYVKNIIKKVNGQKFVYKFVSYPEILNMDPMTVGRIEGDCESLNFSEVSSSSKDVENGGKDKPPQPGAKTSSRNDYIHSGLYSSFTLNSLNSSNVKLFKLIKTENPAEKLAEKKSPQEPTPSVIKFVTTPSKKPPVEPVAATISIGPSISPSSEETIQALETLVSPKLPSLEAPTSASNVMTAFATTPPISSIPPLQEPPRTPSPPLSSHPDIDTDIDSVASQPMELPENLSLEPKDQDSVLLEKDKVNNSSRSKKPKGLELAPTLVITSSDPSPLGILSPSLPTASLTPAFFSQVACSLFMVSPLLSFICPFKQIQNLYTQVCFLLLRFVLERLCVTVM
In short: as §1

[16] = molecular target: T10, ETV2 (Homo sapiens, UniProt O00321 1-342); conditions: protein: recombinant; tags: N-terminal GST; dsDNA, one strand shown
T10 sequence: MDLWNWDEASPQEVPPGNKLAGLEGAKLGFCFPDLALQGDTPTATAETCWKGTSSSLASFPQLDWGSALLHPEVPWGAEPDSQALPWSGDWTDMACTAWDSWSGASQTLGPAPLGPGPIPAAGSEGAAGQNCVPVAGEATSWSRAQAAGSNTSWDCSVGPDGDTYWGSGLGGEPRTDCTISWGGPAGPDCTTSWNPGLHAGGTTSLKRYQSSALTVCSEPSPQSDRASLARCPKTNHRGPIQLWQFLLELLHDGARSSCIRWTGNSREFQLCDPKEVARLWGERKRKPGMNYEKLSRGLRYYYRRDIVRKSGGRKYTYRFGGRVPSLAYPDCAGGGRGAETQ
In short: as §1

[17] = molecular target: T11, ELF3 (Homo sapiens, UniProt P78545 1-371); conditions: protein: recombinant; tags: N-terminal GST; dsDNA, one strand shown
T11 sequence: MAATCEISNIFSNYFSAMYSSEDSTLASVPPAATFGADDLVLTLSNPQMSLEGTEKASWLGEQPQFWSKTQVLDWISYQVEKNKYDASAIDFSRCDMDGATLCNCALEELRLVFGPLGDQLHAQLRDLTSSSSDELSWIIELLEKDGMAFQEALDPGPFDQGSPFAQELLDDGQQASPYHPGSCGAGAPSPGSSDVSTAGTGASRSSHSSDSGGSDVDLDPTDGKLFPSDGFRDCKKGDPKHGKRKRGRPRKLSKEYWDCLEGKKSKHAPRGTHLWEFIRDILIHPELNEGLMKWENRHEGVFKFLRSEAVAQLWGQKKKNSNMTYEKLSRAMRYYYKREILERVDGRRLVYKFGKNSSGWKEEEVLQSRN
In short: as §1

[18] = molecular target: CRX (Homo sapiens, UniProt O43186 1-299); conditions: protein: recombinant; tags: N-terminal GST; dsDNA, one strand shown
Sequence of CRX (O43186 whole entry): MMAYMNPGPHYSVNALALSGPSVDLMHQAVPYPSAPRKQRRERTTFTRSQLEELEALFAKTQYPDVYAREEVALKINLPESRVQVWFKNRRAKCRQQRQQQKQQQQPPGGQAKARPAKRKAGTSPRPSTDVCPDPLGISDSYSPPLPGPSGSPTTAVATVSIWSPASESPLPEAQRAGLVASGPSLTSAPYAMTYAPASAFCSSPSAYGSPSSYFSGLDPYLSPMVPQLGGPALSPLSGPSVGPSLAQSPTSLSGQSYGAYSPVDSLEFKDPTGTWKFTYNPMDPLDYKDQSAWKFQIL
In short: as §1

[19] = molecular target: ETV1 (Homo sapiens, UniProt P50549 1-477); conditions: protein: recombinant; tags: N-terminal GST; dsDNA, one strand shown
Sequence of ETV1 (P50549 whole entry): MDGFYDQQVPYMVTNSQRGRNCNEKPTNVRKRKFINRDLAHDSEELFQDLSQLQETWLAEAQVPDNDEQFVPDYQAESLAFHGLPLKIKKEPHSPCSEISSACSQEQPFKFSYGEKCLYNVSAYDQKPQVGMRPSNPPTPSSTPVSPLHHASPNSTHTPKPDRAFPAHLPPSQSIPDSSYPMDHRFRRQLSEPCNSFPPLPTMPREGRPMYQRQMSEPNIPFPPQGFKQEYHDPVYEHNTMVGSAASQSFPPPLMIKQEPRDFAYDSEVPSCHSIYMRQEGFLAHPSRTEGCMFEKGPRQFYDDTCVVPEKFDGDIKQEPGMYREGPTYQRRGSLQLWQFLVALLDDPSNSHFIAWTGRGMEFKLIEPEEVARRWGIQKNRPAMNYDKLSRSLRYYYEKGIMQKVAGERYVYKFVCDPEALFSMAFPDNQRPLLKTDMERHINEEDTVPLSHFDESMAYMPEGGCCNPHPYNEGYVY
In short: as §1

CTGGAA
binding signal [1]: 1.22 fold enrichment (6-mer frequency, TF over GST control) | binding signal [2]: 1.25 fold enrichment (6-mer frequency, TF over GST control) | binding signal [3]: 1.33 fold enrichment (6-mer frequency, TF over GST control) | binding signal [4]: 1.27 fold enrichment (6-mer frequency, TF over GST control) | binding signal [5]: 1.19 fold enrichment (6-mer frequency, TF over GST control) | binding signal [6]: 1.2 fold enrichment (6-mer frequency, TF over GST control) | binding signal [7]: 1.26 fold enrichment (6-mer frequency, TF over GST control) | binding signal [8]: 1.31 fold enrichment (6-mer frequency, TF over GST control) | binding signal [9]: 1.31 fold enrichment (6-mer frequency, TF over GST control) | binding signal [10]: 1.2 fold enrichment (6-mer frequency, TF over GST control) | binding signal [11]: 1.29 fold enrichment (6-mer frequency, TF over GST control) | binding signal [12]: 4.43 fold enrichment (6-mer frequency, TF over GST control) | binding signal [13]: 1.2 fold enrichment (6-mer frequency, TF over GST control) | binding signal [14]: 1.23 fold enrichment (6-mer frequency, TF over GST control) | binding signal [15]: 1.08 fold enrichment (6-mer frequency, TF over GST control) | binding signal [16]: 1.43 fold enrichment (6-mer frequency, TF over GST control) | binding signal [17]: 1.11 fold enrichment (6-mer frequency, TF over GST control) | binding signal [18]: 1.89 fold enrichment (6-mer frequency, TF over GST control) | binding signal [19]: 1.32 fold enrichment (6-mer frequency, TF over GST control)
